Inconclusive results are not listed. Active and inactive are the calls of the source. Calls come from the whole dose curve; as a rule, active = well fitted cell-killing curve with a large enough effect; inconclusive = small, poorly fitted or top-dose-only effect, or effect the other way; inactive = flat fitted curve, though single readings scatter.
Assays:
Experiment in all cases: Primary qHTS to identify gynecologic anti-cancer compounds using libraries of approved drugs and bioactive compounds (AID 1345084); note: nearly all actives have a fitted effect of over 55% in size
[1] = tested on: C33A; details: Gynecologic cancer cell panel viability, ATPlite luminescence, 48 h; series mostly up to 57.5 µM
Method in brief: (§1)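 In this quantitative HTS, cell killing is estimated from loss of ATP-dependent luciferase light. Cells see five compound concentrations over a 48 h exposure.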

[2] = tested on: CAOV3; details: Gynecologic cancer cell panel viability, ATPlite luminescence, 48 h; series mostly up to 57.5 µM
Method in brief: as §1

[3] = tested on: CASKI; details: Gynecologic cancer cell panel viability, ATPlite luminescence, 48 h; series mostly up to 57.5 µM
Method in brief: as §1

[4] = tested on: Es-2; details: Gynecologic cancer cell panel viability, ATPlite luminescence, 48 h; series mostly up to 57.5 µM
Method in brief: as §1

[5] = tested on: HeLa; details: Gynecologic cancer cell panel viability, ATPlite luminescence, 48 h; series mostly up to 57.5 µM
Method in brief: as §1

[6] = tested on: Hek293T; details: Gynecologic cancer cell panel viability, ATPlite luminescence, 48 h, control line for the selectivity index; series mostly up to 57.5 µM
Method in brief: as §1

[7] = tested on: JEG-3; details: Gynecologic cancer cell panel viability, ATPlite luminescence, 48 h; series mostly up to 57.5 µM
Method in brief: as §1

[8] = tested on: OV90; details: Gynecologic cancer cell panel viability, ATPlite luminescence, 48 h; series mostly up to 57.5 µM
Method in brief: as §1

[9] = tested on: PA-1; details: Gynecologic cancer cell panel viability, ATPlite luminescence, 48 h; series mostly up to 57.5 µM
Method in brief: as §1

[10] = tested on: Tov-21-G; details: Gynecologic cancer cell panel viability, ATPlite luminescence, 48 h; series mostly up to 57.5 µM
Method in brief: as §1

[11] = tested on: Tov112D; details: Gynecologic cancer cell panel viability, ATPlite luminescence, 48 h; series mostly up to 57.5 µM
Method in brief: as §1
% is set by controls: 0 for no effect and ±100 for the full control effect.

CN(C)CC1CCOC1(c1ccccc1)c1ccccc1 (configuration not stated)
inactive: Potency [1] | Potency [2] | Potency [3] | Potency [4] | Potency [5] | Potency [6] | Potency [7] | Potency [8] | Potency [9] | Potency [10] | Potency [11]

c1ccc(N2CCN(CCc3nn[nH]n3)CC2)cc1
inactive: Potency [1] | Potency [2] | Potency [3] | Potency [4] | Potency [5] | Potency [6] | Potency [7] | Potency [8] | Potency [9] | Potency [10] | Potency [11]

CC(=O)OC1CC2C3(C)CCC(OC(=O)CC(=O)O)C(C)(C)C3CCC2(C)C2(C)CCC(C3(C)CCC(=O)O3)C12 (configuration not stated)
inactive: Potency [1] | Potency [2] | Potency [3] | Potency [4] | Potency [5] | Potency [6] | Potency [7] | Potency [8] | Potency [9] | Potency [10] | Potency [11]

COC1=CC(=O)CC(C)C12Oc1cc(OC)cc(O)c1C2=O (configuration not stated)
inactive: Potency [1] | Potency [2] | Potency [3] | Potency [4] | Potency [5] | Potency [6] | Potency [7] | Potency [8] | Potency [9] | Potency [10] | Potency [11]

CC(O)/C=C/C1C(C)C(O[C@@H]2O[C@H](CO)[C@@H](O)[C@H](O)[C@H]2O)C(O)CC1(C)C (some centres not stated)
inactive: Potency [1] | Potency [2] | Potency [3] | Potency [4] | Potency [5] | Potency [6] | Potency [7] | Potency [8] | Potency [9] | Potency [10] | Potency [11]

Cc1cc(O)cc(O[C@@H]2O[C@H](CO)[C@@H](O)[C@H](O)[C@H]2O)c1
inactive: Potency [1] | Potency [2] | Potency [3] | Potency [4] | Potency [5] | Potency [6] | Potency [7] | Potency [8] | Potency [9] | Potency [10] | Potency [11]

OC[C@@]1(O)CO[C@@H](OC[C@H]2O[C@@H](Oc3c[nH]c4ccccc34)[C@H](O)[C@@H](O)[C@@H]2O)[C@@H]1O
inactive: Potency [1] | Potency [2] | Potency [3] | Potency [4] | Potency [5] | Potency [6] | Potency [7] | Potency [8] | Potency [9] | Potency [10] | Potency [11]

Cc1ccc(Cc2c(C)nc3nc(SCC(=O)NCCN4CCNCC4)nn3c2C)cc1
inactive: Potency [1] | Potency [2] | Potency [3] | Potency [4] | Potency [5] | Potency [6] | Potency [7] | Potency [8] | Potency [9] | Potency [10] | Potency [11]

CC(C)(C(=O)NCC(F)(F)C(F)(F)F)C(=O)NC1C(=O)Nc2ccccc2-c2ccccc21 (configuration not stated)
inactive: Potency [1] | Potency [2] | Potency [3] | Potency [4] | Potency [5] | Potency [6] | Potency [7] | Potency [8] | Potency [9] | Potency [10] | Potency [11]

Cc1c(C(=O)Nc2ccc(N3CC(C)OC(C)C3)nc2)cccc1-c1ccc(OC(F)(F)F)cc1 (configuration not stated)
inactive: Potency [1] | Potency [2] | Potency [3] | Potency [4] | Potency [5] | Potency [6] | Potency [7] | Potency [8] | Potency [9] | Potency [10] | Potency [11]

CC1(C)CC[C@]2(C(=O)O[C@@H]3O[C@H](CO)[C@@H](O)[C@H](O)[C@H]3O)CC[C@]3(C)C(=CCC4[C@@]5(C)C[C@@H](O)[C@H](O)[C@](C)(C(=O)O)C5CC[C@]43C)C2C1O (some centres not stated)
inactive: Potency [1] | Potency [2] | Potency [3] | Potency [4] | Potency [5] | Potency [6] | Potency [7] | Potency [8] | Potency [9] | Potency [10] | Potency [11]

C[C@@H]1O[C@@H](O[C@@H]2[C@@H](O)[C@@H](O[C@]3(CO)O[C@H](CO)[C@@H](O)[C@@H]3OC(=O)/C=C/c3ccc(O)cc3)O[C@H](CO)[C@H]2OC(=O)/C=C/c2ccc(O)cc2)[C@H](O)[C@H](O)[C@H]1O[C@@H]1O[C@@H](C)[C@H](O[C@@H]2OC[C@](O)(CO)[C@H]2O)[C@@H](O)[C@H]1O
inactive: activity change, negative = cytotoxicity [1] 8.98% [at 11.6 µM] | activity change, negative = cytotoxicity [2] 0.132% [at 11.6 µM] | activity change, negative = cytotoxicity [3] 12.2% [at 11.6 µM] | activity change, negative = cytotoxicity [4] -1.87% [at 11.6 µM] | activity change, negative = cytotoxicity [5] 10.7% [at 11.6 µM] | activity change, negative = cytotoxicity [6] -1.85% [at 11.6 µM] | activity change, negative = cytotoxicity [7] 3.39% [at 11.6 µM] | activity change, negative = cytotoxicity [8] -2.82% [at 11.6 µM] | activity change, negative = cytotoxicity [9] 32.6% [at 11.6 µM] | activity change, negative = cytotoxicity [10] 7.09% [at 11.6 µM] | activity change, negative = cytotoxicity [11] 12.6% [at 11.6 µM]

CC(C)[C@@H]1C(=O)N(S(C)(=O)=O)[C@@H]2CCN(C(=O)/C=C/CN3CCCCC3)[C@H]21
inactive: Potency [1] | Potency [2] | Potency [3] | Potency [4] | Potency [5] | Potency [6] | Potency [7] | Potency [8] | Potency [9] | Potency [10] | Potency [11]

CC1(C)CC[C@]2(C(=O)O)CC[C@]3(C)C(=CCC4[C@@]5(C)C[C@@H](O)[C@H](O)C(C)(C)C5CC[C@]43C)C2C1 (some centres not stated)
inactive: Potency [1] | Potency [2] | Potency [3] | Potency [4] | Potency [5] | Potency [6] | Potency [7] | Potency [8] | Potency [9] | Potency [10] | Potency [11]

O=C(O)c1ccccc1NC(=O)N1CCC(c2ccccc2C(F)(F)F)CC1
inactive: Potency [1] | Potency [2] | Potency [3] | Potency [4] | Potency [5] | Potency [6] | Potency [7] | Potency [8] | Potency [9] | Potency [10] | Potency [11]

CCCCOC(=O)NC(=O)C1c2ccccc2Oc2ccccc21
inactive: Potency [1] | Potency [2] | Potency [3] | Potency [4] | Potency [5] | Potency [6] | Potency [7] | Potency [8] | Potency [9] | Potency [10] | Potency [11]

C=C[C@@](C)(O)CC/C=C(\C)C(=O)O[C@@H]1[C@@H]2O[C@]2(C)[C@H]2[C@H](O[C@@H]3O[C@H](CO)[C@@H](O)[C@H](O)[C@H]3O)OC=C[C@@]12O
inactive: Potency [1] | Potency [2] | Potency [3] | Potency [4] | Potency [5] | Potency [6] | Potency [7] | Potency [8] | Potency [9] | Potency [10] | Potency [11]
